Source: PubChem BioAssay AID1159580 (chemical genetic matrix, 2015)
The campaign covered roughly 5,500 compounds. About 2,000 (36%) were called active. Roughly 18% stayed inconclusive and do not appear here. This is one part of the list. Values without a mark were called inactive. Rule as the data show it: active = normalized growth mostly below about 0.91 (no sharp cut-off); inconclusive = no clear call, values can overlap the other calls; inactive = mostly above about 0.92.

Assay: chemical genetic growth profiling, strain panel (AID 1159580);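 also: tested at 20 µM; growth read once vehicle control cultures reached saturation at 30 °C; 1 = growth at the plate median or of vehicle wells; lower values mean less growth of the strain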
Details: S. cerevisiae deletion strains, growth OD

SMILES: Cc1c(C(=O)N2CCCCC2)cc(-c2ccccc2)n1-c1ccccc1
- normalized growth (locus YAR019C, strain CDC15, hits give low values): 0.964
- normalized growth (locus YBL105C, strain PKC1, hits give low values): 0.975
- normalized growth (locus YBR135W, strain CKS1, hits give low values): 0.969
- normalized growth (locus YBR136W, strain MEC1, hits give low values): 0.969
- normalized growth (locus YBR160W, strain CDC28, hits give low values): 0.959
- normalized growth (locus YDL017W, strain CDC7, hits give low values): 0.973
- normalized growth (locus YDL028C, strain MPS1, hits give low values): 0.946
- normalized growth (locus YDL101C, strain DUN1, hits give low values): 0.969
- normalized growth (locus YDL108W, strain KIN28, hits give low values): 0.968
- normalized growth (locus YDL132W, strain cdc53, hits give low values): 0.973
- normalized growth (locus YDL214C, strain PRR2, hits give low values): 0.908
- normalized growth (locus YDR052C, strain DBF4, hits give low values): 0.983
- normalized growth (locus YDR054C, strain cdc34, hits give low values): 0.968
- normalized growth (locus YDR226W, strain ADK1, hits give low values): 0.962
- normalized growth (locus YDR477W, strain SNF1, hits give low values): 0.908
- normalized growth (locus YER123W, strain YCK3, hits give low values): 0.896
- normalized growth (locus YER133W, strain GLC7, hits give low values): 0.924
- normalized growth (locus YFL009W, strain cdc4, hits give low values): 0.952
- normalized growth (locus YFL029C, strain CAK1, hits give low values): 0.967
- normalized growth (locus YFR003C, strain YPI1, hits give low values): 0.976
- normalized growth (locus YFR019W, strain FAB1, hits give low values): 0.944
- normalized growth (locus YFR028C, strain CDC14, hits give low values): 0.968
- normalized growth (locus YGR040W, strain KSS1, hits give low values): 0.897
- normalized growth (locus YGR052W, strain FMP48, hits give low values): 0.947
- normalized growth (locus YGR092W, strain DBF2, hits give low values): 0.855
- normalized growth (locus YHR030C, strain SLT2, hits give low values): 0.676 (active)
- normalized growth (locus YHR079C, strain IRE1, hits give low values): 0.822
- normalized growth (locus YHR082C, strain KSP1, hits give low values): 0.901
- normalized growth (locus YHR205W, strain SCH9, hits give low values): 0.828
- normalized growth (locus YIL147C, strain SLN1, hits give low values): 0.951
- normalized growth (locus YJL095W, strain BCK1, hits give low values): 0.837
- normalized growth (locus YJL128C, strain PBS2, hits give low values): 0.922
- normalized growth (locus YJL157C, strain FAR1, hits give low values): 0.933
- normalized growth (locus YJR016C, strain ILV3, hits give low values): 0.975
- normalized growth (locus YJR066W, strain TOR1 (second series), hits give low values): 0.912
- normalized growth (locus YJR066W, strain TOR1, hits give low values): 0.843
- normalized growth (locus YKL048C, strain ELM1, hits give low values): 0.928
- normalized growth (locus YKL067W, strain YNK1, hits give low values): 0.916
- normalized growth (locus YKL101W, strain HSL1, hits give low values): 0.884
- normalized growth (locus YKL193C, strain SDS22, hits give low values): 0.969
- normalized growth (locus YKL203C, strain TOR2, hits give low values): 0.981
- normalized growth (locus YLR113W, strain HOG1, hits give low values): 0.787 (active)
- normalized growth (locus YLR133W, strain CKI1, hits give low values): 0.921
- normalized growth (locus YLR403W, strain SFP1, hits give low values): 0.905
- normalized growth (locus YML070W, strain DAK1, hits give low values): 0.898
- normalized growth (locus YMR001C, strain CDC5, hits give low values): 0.944
- normalized growth (locus YMR205C, strain PFK2 (second series), hits give low values): 0.934
- normalized growth (locus YMR277W, strain FCP1, hits give low values): 0.943
- normalized growth (locus YNL006W, strain LST8, hits give low values): 0.965
- normalized growth (locus YNL020C, strain ARK1, hits give low values): 0.921
- normalized growth (locus YNL161W, strain CBK1, hits give low values): 0.972
- normalized growth (locus YNL183C, strain NPR1, hits give low values): 0.942
- normalized growth (locus YNL207W, strain RIO2, hits give low values): 0.974
- normalized growth (locus YNL222W, strain SSU72, hits give low values): 0.949
- normalized growth (locus YNL307C, strain MCK1 (second series), hits give low values): 0.881
- normalized growth (locus YOL078W, strain AVO1, hits give low values): 0.974
- normalized growth (locus YOL136C, strain PFK27, hits give low values): 0.88
- normalized growth (locus YOR061W, strain CKA2, hits give low values): 0.918
- normalized growth (locus YOR119C, strain RIO1, hits give low values): 0.932
- normalized growth (locus YOR231W, strain MKK1, hits give low values): 0.823
- normalized growth (locus YOR329C, strain SCD5, hits give low values): 0.977
- normalized growth (locus YPL031C, strain PHO85, hits give low values): 0.891
- normalized growth (locus YPL153C, strain RAD53, hits give low values): 0.91
- normalized growth (locus YPL204W, strain HRR25, hits give low values): 0.899
- normalized growth (locus YPL209C, strain IPL1, hits give low values): 0.974
- normalized growth (locus YPL256C, strain CLN2, hits give low values): 0.8 (active)
- normalized growth (locus YPR025C, strain CCL1, hits give low values): 0.981
- normalized growth (locus YPR106W, strain ISR1, hits give low values): 0.958
- normalized growth (locus YPR111W, strain DBF20, hits give low values): 0.94
- normalized growth (strain NNK1, hits give low values): 0.962
- normalized growth (strain TSCII, hits give low values): 0.96
